# Data taken from the antibiotic and cytotoxicity screens of Wong et al. (2023).
# The whole screen tested about 39,000 compounds, of which about 3,300 (8.5%) were called active. This is one part of a sample in which actives are shown more often than they occur.
# Tested on: HepG2
# Test: cytotoxicity call (relative viability < 0.9)
# Details: 10 µM
row,SMILES,cytotoxicity call
1,COc1cc(-c2coc3cc(O[C@@H]4O[C@H](CO)[C@@H](O)[C@H](O)[C@H]4O)c(OC)c(O)c3c2=O)cc(O)c1OC,inactive
2,C[C@H]1CN([C@@H](C)CO)C(=O)Cc2cc(NC(=O)Nc3ccc(F)cc3)ccc2O[C@H]1CN(C)Cc1ccc(-c2ccccc2)cc1,active
3,C[C@@H]1CN([C@@H](C)CO)C(=O)c2cc(NC(=O)Nc3ccccc3)ccc2O[C@@H](C)CCCCO[C@H]1CN(C)Cc1ccc2c(c1)OCO2,inactive
4,CC(C)N1C[C@H](C)[C@@H](CN(C)Cc2ccc(Oc3ccccc3)cc2)Oc2c(NC(=O)c3ccncc3)cccc2C1=O,inactive
5,C[C@@H]1CCCCO[C@H](CN(C)Cc2ccc(C(=O)Nc3ccccc3N)cc2)[C@@H](C)CN([C@@H](C)CO)C(=O)c2cc(N(C)C)ccc2O1,inactive
6,C[C@@H]1O[C@@H](O)[C@H](O)[C@H](O)[C@H]1O,inactive
7,CC1=C(C(=O)OCCN(Cc2ccccc2)c2ccccc2)[C@@H](c2cccc([N+](=O)[O-])c2)C(P2(=O)OCC(C)(C)CO2)=C(C)N1.CCO.Cl,inactive
8,C[C@@H]1CN([C@@H](C)CO)C(=O)c2cc(NC(=O)Cc3ccccc3)ccc2O[C@@H]1CN(C)Cc1ccc(C(F)(F)F)cc1,inactive
9,C[C@H]1CN([C@@H](C)CO)C(=O)Cc2cc(NC(=O)Nc3cccc4ccccc34)ccc2O[C@H]1CN(C)C(=O)Nc1ccc(F)cc1,inactive
10,C[C@@H]1CN([C@H](C)CO)C(=O)c2cccc(NC(=O)Nc3ccc(F)cc3)c2O[C@H]1CN(C)Cc1ccc(C(=O)Nc2ccccc2N)cc1,inactive
11,Cc1ccc(C(=O)Nc2ccc(Oc3cc4cnn(C)c4cc3-c3cn[nH]c3)c(F)c2)c(=O)n1-c1ccc(F)cc1,active
12,C[C@H]1CN([C@@H](C)CO)C(=O)c2cc(NC(=O)c3ccncc3)ccc2O[C@@H]1CN(C)S(=O)(=O)c1cccs1,inactive
13,COc1ccccc1-c1cccc(-c2nc(C(=O)Nc3nccs3)cc3c2[C@@H](CCO)N(C(=O)CC2CC2)C3)c1,active
14,CCOc1ccc([C@@H](C)N)cc1OCC,inactive
15,O=C1CN(S(=O)(=O)Cc2ccccc2)C[C@@H]2[C@H](c3ccc(C#Cc4cccc(F)c4)cc3)[C@@H](CO)N12,inactive
16,Cl.O=C(c1ccc(OCCN2CCCCC2)cc1)c1c(-c2ccc(O)cc2)sc2cc(O)ccc12,active
17,CC1CCC2C(C)C(O)OC3OC4(C)CCC1C32OO4 (stereo unspecified),active
18,Cc1noc(C)c1S(=O)(=O)Nc1ccc2c(c1)C(=O)N([C@@H](C)CO)C[C@@H](C)[C@@H](CN(C)CC1CCCCC1)OCCCC[C@@H](C)O2,inactive
19,C[C@@H]1CN([C@H](C)CO)C(=O)Cc2cc(NS(=O)(=O)c3ccccc3)ccc2O[C@@H]1CN(C)Cc1ccc(-c2ccccc2)cc1,inactive
20,O=C(CCCCCCC(=O)Nc1ccc(C(=O)NCCOCCOCCNC(=O)c2ccc(NC(=O)CCCCCCC(=O)NO)cc2)cc1)NO,inactive
21,CC(C)CCC(=O)N1C[C@@H]2c3nc(N4CCOCC4)ncc3CS(=O)(=O)[C@H]2C1,inactive

row,SMILES,cytotoxicity call
1,C[C@@H]1CCCCO[C@@H](CN(C)S(=O)(=O)c2ccc(Cl)cc2)[C@@H](C)CN([C@@H](C)CO)C(=O)c2cc(NS(=O)(=O)c3ccc(F)cc3)ccc2O1,active
2,C[C@H]1CCCCO[C@H](CN(C)C(=O)Nc2ccc(F)cc2)[C@@H](C)CN([C@@H](C)CO)C(=O)c2cc(NC(=O)C3CCCCC3)ccc2O1,inactive
3,NC(=O)CN1CCCCCC1=O,inactive
4,Cc1noc(C)c1S(=O)(=O)N(C)C[C@H]1OCc2cn(nn2)CCCC(=O)N([C@H](C)CO)C[C@@H]1C,inactive
5,C[C@@H]1CCCCO[C@@H](CN(C)C(=O)Nc2ccccc2)[C@H](C)CN([C@@H](C)CO)C(=O)c2cc(NS(=O)(=O)c3ccc(Cl)cc3)ccc2O1,inactive
6,CCc1nc2ccc(C(=O)Nc3cc(-c4ccccc4)ccc3OC)cn2c1N(C)C(=O)Cc1ccccc1,inactive
7,CO[C@@H]1CN(C)C(=O)c2cc(NS(C)(=O)=O)ccc2OC[C@@H](C)N(C(=O)c2ccc3c(c2)OCO3)C[C@@H]1C,inactive
8,O=C(N[C@@H](c1ccccc1)c1ccc2ccccc2n1)C1CCN(CCOc2ccc(Cl)cc2Cl)CC1,inactive
9,COc1ccc(NC(=O)Nc2ccc3c(c2)C(=O)N([C@@H](C)CO)C[C@H](C)[C@@H](CN(C)Cc2ccc(C(F)(F)F)cc2)O3)cc1,active
10,CO[C@@H](CN(C)S(=O)(=O)c1cn(C)cn1)[C@H](C)CN(C(=O)Nc1ccc(C(F)(F)F)cc1)[C@@H](C)CO,inactive
11,[N-]=[N+]=NCc1ccccc1C[C@@]1(C(=O)N2CCCCC2)N=C(c2ccc(OCCCO)cc2)O[C@@H]1c1ccccc1,inactive
12,CO[C@H]1CN(C)C(=O)c2ccc(NC(=O)C3CC3)cc2OC[C@@H](C)N(C(=O)C2CCOCC2)C[C@H]1C,inactive
13,COc1ccc(CN(C)C[C@H]2OCCCC[C@@H](C)Oc3ccc(NC(=O)Nc4c(C)noc4C)cc3C(=O)N([C@@H](C)CO)C[C@@H]2C)cc1,inactive
14,Nc1nc(=O)[nH]cc1NC(=O)c1ccccc1,inactive
15,COc1ccc(S(=O)(=O)Nc2ccc3c(c2)C(=O)N([C@@H](C)CO)C[C@@H](C)[C@@H](CN(C)C(=O)Nc2cccc4ccccc24)O3)cc1,inactive
16,C[C@@H]1CCCCO[C@@H](CN(C)C(=O)Nc2ccc(C(F)(F)F)cc2)[C@H](C)CN([C@H](C)CO)C(=O)c2cc(NC(=O)Cc3ccccc3)ccc2O1,active
17,C[C@@H]1CN([C@@H](C)CO)C(=O)c2cccc(NC(=O)CCCCCC(=O)Nc3ccccc3N)c2O[C@H]1CN(C)Cc1ccc(-c2ccccc2)cc1,inactive
18,C[C@H](CO)N1C[C@H](C)[C@@H](CN(C)Cc2ccc(Cl)c(Cl)c2)Oc2c(NC(=O)Nc3ccc(C(F)(F)F)cc3)cccc2C1=O,active
19,CCS(=O)(=O)NCC[C@@H]1CC[C@@H](NS(=O)(=O)c2ccccc2C)[C@H](CO)O1,inactive
20,O=C(C1=C[C@@H](C2CC2)C[C@@H](OCc2ccc(CO)cc2)O1)N1CCN(Cc2ccc3c(c2)OCO3)CC1,inactive
21,COc1ccccc1CNC(=O)C[C@@H]1C[C@H]2c3cc(NC(=O)Nc4ccc(C(F)(F)F)cc4)ccc3O[C@H]2[C@@H](CO)O1,active

row,SMILES,cytotoxicity call
1,COC(=O)C=CC(=O)OC,active
2,O=c1ccn([C@H]2O[C@H](CO)[C@@H](O)[C@@H]2O)c(=S)[nH]1,active
3,C[C@@H]1CN([C@H](C)CO)C(=O)c2cc(NC(=O)Nc3ccc4c(c3)OCO4)ccc2O[C@@H](C)CCCCO[C@H]1CN(C)Cc1ccc(C(F)(F)F)cc1,active
4,COCC(=O)N1C[C@H](C)[C@H](OC)CN(C)C(=O)c2ccc(NC(=O)c3ccc(OC)cc3)cc2OC[C@H]1C,inactive
5,C[C@H](CO)N1C[C@H](C)[C@@H](CN(C)C(=O)Cc2cccnc2)Oc2cc(C#CC3(O)CCCC3)ccc2S1(=O)=O,inactive
6,CS(=O)(=O)Nc1ccc2oc3c(OC(F)F)ccc(C(=O)Nc4c(Cl)cncc4Cl)c3c2c1,inactive
7,CC(C)NC(=O)Nc1ccc2c(c1)CC(=O)N([C@H](C)CO)C[C@@H](C)[C@@H](CN(C)S(=O)(=O)c1ccccc1)O2,inactive
8,CCSC(=S)N[C@H]1CCS(=O)(=O)C1,inactive
9,C[C@@H]1CN([C@H](C)CO)C(=O)c2cc(NC(=O)NC3CCCCC3)ccc2O[C@H]1CN(C)S(=O)(=O)c1cn(C)cn1,inactive
10,CC(C)NC(=O)N(C)C[C@@H]1Oc2ccc(NC(=O)c3ccncc3)cc2CC(=O)N([C@@H](C)CO)C[C@H]1C,inactive
11,CCCNC(=O)N1C[C@H](O)COC[C@@H]2O[C@H](CC(=O)NCCCN3CCOCC3)CC[C@H]21,inactive
12,C[C@@H]1CCCCO[C@H](CN(C)Cc2ccncc2)[C@H](C)CN([C@@H](C)CO)C(=O)c2cc(NC(=O)Cc3ccccc3)ccc2O1,inactive
13,Cc1noc(C)c1NC(=O)N[C@@H]1C=C[C@@H](CC(=O)NCCCN(C)C)O[C@H]1CO,inactive
14,COc1ccc(NC(=O)N(C)C[C@H]2Oc3ccc(NC(=O)Nc4cccc5ccccc45)cc3C(=O)N([C@@H](C)CO)C[C@@H]2C)cc1,inactive
15,C[C@H](CO)N1C[C@H](C)[C@H](CN(C)C(=O)C2CCCCC2)OCCCC[C@H](C)Oc2ccc(NC(=O)NC3CCCCC3)cc2C1=O,active
16,C[C@H](CO)N1C[C@H](C)[C@H](CN(C)C(=O)C2CCCCC2)OCCCC[C@H](C)Oc2ccc(NS(=O)(=O)c3ccccc3)cc2C1=O,inactive
17,C[C@H]1CN([C@@H](C)CO)C(=O)Cc2cc(NC(=O)Nc3cccc4ccccc34)ccc2O[C@H]1CN(C)S(=O)(=O)c1ccc(Cl)cc1,active
18,Cc1noc(C)c1NC(=O)N(C)C[C@@H]1Oc2ccc(NC(=O)CCN3CCOCC3)cc2C(=O)N([C@@H](C)CO)C[C@H]1C,inactive
19,C[C@@H]1CN([C@@H](C)CO)C(=O)c2cc(NC(=O)Cc3ccccc3)ccc2O[C@@H](C)CCCCO[C@@H]1CN(C)S(=O)(=O)c1ccc(F)cc1,inactive
